The results in this text go back to article PMC8384837, “Expanding the binding specificity for RNA recognition by a PUF domain”.

What all share (experiment): yeast three-hybrid, YBZ-1, SC-Leu-His + 0.5 mM 3-AT, 4 days
Holding throughout (details): tags: N-Gal4 AD-HA kept; label: inside an RPR1-promoter hybrid RNA with tandem MS2 sites; ssRNA

For test [1], the target named is PUM1 PUF domain R4-DYS (Homo sapiens, UniProt Q14671 828-1176, N971D;H972Y;Q975S). An outline of the steps: (§1)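 The interaction score is the log change in variant frequency from input to selection. Scores were computed in log2 with a pseudocount of 1 for absent variants, using Illumina sequencing of PCR-amplified repeat regions. The input came from four days on SC-Leu and the selection from four days on SC-Leu-His + 0.5 mM 3-AT. The cells were strain YBZ-1 (LexA–MS2 coat fusion, HIS3 reporter) co-expressing Pumilio-1 PUF domain libraries and matching RNA elements from a centromeric plasmid.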

In test [2] the target is PUM1 PUF domain R3-LWL (Homo sapiens, UniProt Q14671 828-1176, C935L;R936W;Q939L). The gist of the method: as §1
The target in test [3] is PUM1 PUF domain R8-RYQ (Homo sapiens, UniProt Q14671 828-1176, N1122R). An outline of the steps: as §1
For test [4], the target named is PUM1 PUF domain R8-AWQ (Homo sapiens, UniProt Q14671 828-1176, N1122A;Y1123W). An outline of the steps:
as §1

In test [5] the target is PUM1 PUF domain R3-APR (Homo sapiens, UniProt Q14671 828-1176, C935A;R936P;Q939R). An outline of the steps: as §1
The target in test [6] is PUM1 PUF domain R3-GRC (Homo sapiens, UniProt Q14671 828-1176, C935G;Q939C). The gist of the method: as §1
Test [7] concerns the target PUM1 PUF domain R5-TPR (Homo sapiens, UniProt Q14671 828-1176, C1007T;R1008P;Q1011R). The gist of the method:
as §1

Test [8] addresses PUM1 PUF domain R7-CTR (Homo sapiens, UniProt Q14671 828-1176, S1079C;N1080T;E1083R). An outline of the steps: as §1
Test [9] addresses PUM1 PUF domain R7-EPD (Homo sapiens, UniProt Q14671 828-1176, S1079E;N1080P;E1083D). The gist of the method:
as §1

Test [10] addresses PUM1 PUF domain R7-QGG (Homo sapiens, UniProt Q14671 828-1176, S1079Q;N1080G;E1083G). The gist of the method: as §1
For test [11], the target named is PUM1 PUF domain R2-LHR (Homo sapiens, UniProt Q14671 828-1176, N899L;Y900H;Q903R). An outline of the steps:
as §1

Test [12] addresses PUM1 PUF domain R1-RRE (Homo sapiens, UniProt Q14671 828-1176, S863R;Q867E). An outline of the steps: as §1
Test [13] has as its target PUM1 PUF domain R5-GSK (Homo sapiens, UniProt Q14671 828-1176, C1007G;R1008S;Q1011K). The gist of the method: as §1
In test [14] the target is PUM1 PUF domain R3-EWR (Homo sapiens, UniProt Q14671 828-1176, C935E;R936W;Q939R). An outline of the steps: as §1
Test [15] has as its target PUM1 PUF domain R1-MPR (Homo sapiens, UniProt Q14671 828-1176, S863M;R864P;Q867R). An outline of the steps: as §1
The target of test [16] is PUM1 PUF domain R1-KCQ (Homo sapiens, UniProt Q14671 828-1176, S863K;R864C). The gist of the method: as §1
Test [17] has as its target PUM1 PUF domain R1-KNI (Homo sapiens, UniProt Q14671 828-1176, S863K;R864N;Q867I). An outline of the steps:
as §1

The target of test [18] is PUM1 PUF domain R3-DWQ (Homo sapiens, UniProt Q14671 828-1176, C935D;R936W). An outline of the steps:
as §1

For test [19], the target named is T1, PUM1 PUF domain R6-IFN (Homo sapiens, UniProt Q14671 828-1176, N1043I;Y1044F;Q1047N).
T1 sequence: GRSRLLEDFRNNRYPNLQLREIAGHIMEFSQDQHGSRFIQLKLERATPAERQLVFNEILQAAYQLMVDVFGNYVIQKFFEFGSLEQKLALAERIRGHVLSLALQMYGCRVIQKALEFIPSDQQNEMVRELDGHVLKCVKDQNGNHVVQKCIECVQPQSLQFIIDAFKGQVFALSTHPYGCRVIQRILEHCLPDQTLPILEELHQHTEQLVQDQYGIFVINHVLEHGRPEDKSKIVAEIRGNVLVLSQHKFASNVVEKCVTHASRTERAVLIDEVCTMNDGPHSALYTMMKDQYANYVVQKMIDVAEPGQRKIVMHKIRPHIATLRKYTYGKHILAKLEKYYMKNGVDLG
The gist of the method:
as §1

The target in test [20] is PUM1 PUF domain R8-CYC (Homo sapiens, UniProt Q14671 828-1176, N1122C;Q1126C). An outline of the steps: as §1

As for “GGCUAGAACUAGUGGAUCCCCCGGCGCCCGGCGGCUCGAGCCCGGGUAAGUGUAAAUAGUCUGCAUGCCGCCGGGCGCCAUGCCUGCAGGUCGACUCUAGAAAACAUG”, the binding signal in [1] is 4.45 log2 enrichment (interaction score); in test [2], 2.69 log2 enrichment (interaction score); in test [3] it was 4.32 log2 enrichment (interaction score); in test [4], 3.01 log2 enrichment (interaction score); in test [5], 2.66 log2 enrichment (interaction score); in test [6] it was 3.23 log2 enrichment (interaction score).

With “GGCUAGAACUAGUGGAUCCCCCGGCGCCCGGCGGCUCGAGCCCGGGUAAGUGUCAAUAGUCUGCAUGCCGCCGGGCGCCAUGCCUGCAGGUCGACUCUAGAAAACAUG”, the binding signal in test [7] is 5.18 log2 enrichment (interaction score).

“GGCUAGAACUAGUGGAUCCCCCGGCGCCCGGCGGCUCGAGCCCGGGUAAGUUUAAAUAGUCUGCAUGCCGCCGGGCGCCAUGCCUGCAGGUCGACUCUAGAAAACAUG”: the binding signal in [8] is 2.95 log2 enrichment (interaction score); in test [9], 3.42 log2 enrichment (interaction score); in test [10] it was 3.51 log2 enrichment (interaction score).

Consider “GGCUAGAACUAGUGGAUCCCCCGGCGCCCGGCGGCUCGAGCCCGGGUAAGUGUAAAAAGUCUGCAUGCCGCCGGGCGCCAUGCCUGCAGGUCGACUCUAGAAAACAUG”, for which the binding signal in [11] is 3.5 log2 enrichment (interaction score).

Turning to “GGCUAGAACUAGUGGAUCCCCCGGCGCCCGGCGGCUCGAGCCCGGGUAAGUGUACAUAGUCUGCAUGCCGCCGGGCGCCAUGCCUGCAGGUCGACUCUAGAAAACAUG”, the binding signal in test [1] was 5.76 log2 enrichment (interaction score).

As for “GGCUAGAACUAGUGGAUCCCCCGGCGCCCGGCGGCUCGAGCCCGGGUAAGUGUAAAUGGUCUGCAUGCCGCCGGGCGCCAUGCCUGCAGGUCGACUCUAGAAAACAUG”, the binding signal in test [12] is 2.12 log2 enrichment (interaction score).

For “GGCUAGAACUAGUGGAUCCCCCGGCGCCCGGCGGCUCGAGCCCGGGUAAGUGUUAAUAGUCUGCAUGCCGCCGGGCGCCAUGCCUGCAGGUCGACUCUAGAAAACAUG”, the binding signal in test [13] was 2.59 log2 enrichment (interaction score).

“GGCUAGAACUAGUGGAUCCCCCGGCGCCCGGCGGCUCGAGCCCGGGUAAGUGUAUAUAGUCUGCAUGCCGCCGGGCGCCAUGCCUGCAGGUCGACUCUAGAAAACAUG”: the binding signal in [1] was 7.01 log2 enrichment (interaction score).

“GGCUAGAACUAGUGGAUCCCCCGGCGCCCGGCGGCUCGAGCCCGGGUAAGUGUAAGUAGUCUGCAUGCCGCCGGGCGCCAUGCCUGCAGGUCGACUCUAGAAAACAUG”: the binding signal in test [2] was 4.64 log2 enrichment (interaction score); in [14], 0.97 log2 enrichment (interaction score); in [5] it was 1.67 log2 enrichment (interaction score); in test [6], 0.66 log2 enrichment (interaction score).

For “GGCUAGAACUAGUGGAUCCCCCGGCGCCCGGCGGCUCGAGCCCGGGUAAGUGUAAAUUGUCUGCAUGCCGCCGGGCGCCAUGCCUGCAGGUCGACUCUAGAAAACAUG”, the results for the binding signal in test [15], in test [16] and in test [12] were 3.08 log2 enrichment (interaction score), 3.28 log2 enrichment (interaction score) and 2.91 log2 enrichment (interaction score), respectively.

For “GGCUAGAACUAGUGGAUCCCCCGGCGCCCGGCGGCUCGAGCCCGGGUAAGUGUAAAUCGUCUGCAUGCCGCCGGGCGCCAUGCCUGCAGGUCGACUCUAGAAAACAUG”, the binding signal in [15] is 2.06 log2 enrichment (interaction score); in test [17] it was 4.2 log2 enrichment (interaction score); in test [12] it was 3.92 log2 enrichment (interaction score).

In the case of “GGCUAGAACUAGUGGAUCCCCCGGCGCCCGGCGGCUCGAGCCCGGGUAAGGGUAAAUAGUCUGCAUGCCGCCGGGCGCCAUGCCUGCAGGUCGACUCUAGAAAACAUG”, in test [3], the binding signal was 2.37 log2 enrichment (interaction score).

As for “GGCUAGAACUAGUGGAUCCCCCGGCGCCCGGCGGCUCGAGCCCGGGUAAGUGUAAUUAGUCUGCAUGCCGCCGGGCGCCAUGCCUGCAGGUCGACUCUAGAAAACAUG”, the binding signal in test [2] is 4.13 log2 enrichment (interaction score); in test [14], 3.22 log2 enrichment (interaction score); in test [5], 2.28 log2 enrichment (interaction score); in test [18], 4.15 log2 enrichment (interaction score); in [6] it was 1.22 log2 enrichment (interaction score).

Regarding “GGCUAGAACUAGUGGAUCCCCCGGCGCCCGGCGGCUCGAGCCCGGGUAAGUGAAAAUAGUCUGCAUGCCGCCGGGCGCCAUGCCUGCAGGUCGACUCUAGAAAACAUG”, the binding signal in test [19] was 5.05 log2 enrichment (interaction score).

Take “GGCUAGAACUAGUGGAUCCCCCGGCGCCCGGCGGCUCGAGCCCGGGUAAGCGUAAAUAGUCUGCAUGCCGCCGGGCGCCAUGCCUGCAGGUCGACUCUAGAAAACAUG”: the binding signal in test [20] was 2.77 log2 enrichment (interaction score); in test [4], 2.11 log2 enrichment (interaction score).
